What follows are sequences tested against SULT1A2 (assay: pooled miR-30 sensor sort-seq; sequence = guide strand). Conditions: shRNA.
TGGTCCATGAACTCCCGGCGGA was tested, and the sensor-assay potency score (higher = more potent) was -1.53.
ATGAGGTCCACAGTCTCCTCTG showed a sensor-assay potency score (higher = more potent) of -1.
In the case of TTTTTCAGAGTCTCCATCCCTG, the sensor-assay potency score (higher = more potent) is reported as -0.0359.
Work on ACCCATAGGACACTTCTCCAGC yielded a sensor-assay potency score (higher = more potent) of -2.4.
Sequence TGAGGTCCACAGTCTCCTCTGG has a sensor-assay potency score (higher = more potent) of -0.796.
TTTATTCTGGAGCCTCTTGGTC gave a sensor-assay potency score (higher = more potent) of -0.833.
TGTGTTTTTCAGAGTCTCCATC showed a sensor-assay potency score (higher = more potent) of -0.796.
For TCCAGCCATGAACTTCTCCAGG, the sensor-assay potency score (higher = more potent) was -1.76.
Sequence TAGGAAACCGCCACATCCTTTG has a sensor-assay potency score (higher = more potent) of -0.928.
TGGGACTTTGAACTCAAGGAAG gave a sensor-assay potency score (higher = more potent) of -1.59.

The sequences below were run against SULT6B1 in the same assay as above. Conditions: shRNA.
With TGTCCTTTCATGAACTGTCTGA the sensor-assay potency score (higher = more potent) was 0.266.
TAATATGAACTTAACATTGTCG gave a sensor-assay potency score (higher = more potent) of 0.349.
For TGAACTTAACATTGTCGCCATC, the sensor-assay potency score (higher = more potent) was -1.22.
Work on TAATTCACTGACAATGTGGAGA yielded a sensor-assay potency score (higher = more potent) of -0.0659.
Sequence TATTAATTCACTGACAATGTGG has a sensor-assay potency score (higher = more potent) of -0.366.
TATAATATGAACTTAACATTGT was tested, and the sensor-assay potency score (higher = more potent) was -0.395.
In the case of TTATTCTCGAAGATAGACCCAG, the sensor-assay potency score (higher = more potent) is reported as -0.349.
TATTCTCGAAGATAGACCCAGG gave a sensor-assay potency score (higher = more potent) of -0.373.
Sequence TGGAATATCGGGGACATCGTTG has a sensor-assay potency score (higher = more potent) of -1.15.
With TAATTTGTCATAGTGGAGGTGA the sensor-assay potency score (higher = more potent) was 0.271.
TATGAACTTAACATTGTCGCCA showed a sensor-assay potency score (higher = more potent) of 0.543.
Sequence TACTGCTGTATCTTTAGGGTTT has a sensor-assay potency score (higher = more potent) of -0.446.

Source: the OligoGym collection
Also: reference of the scale not given here.
